# Screens: PubChem, National Center for Advancing Translational Sciences (NCATS)
# Shown is part of a subset that was picked to be rich in hits.
# Menin-MLL TR inh: inhibitors of human menin-MLL interaction, mutant MLL peptide; AID 1768; 270,000 compounds, 0.23% hits; Menin + Texas Red MLL mutant peptide, fluorescence polarization; Potency, µM (series often up to 61.6 µM), for the others: at the highest dose FP activity change, negative = inhibition, hits mostly inhibitors; active means well fitted inhibition curve with a large enough effect in the polarisation, with a control signal flat, not every such curve was filed as active; inconclusive means small, poorly fitted or top-dose-only effect, or effect the other way, or a change in a side signal; inactive means no such curve, though single readings can be large or run the other way; the % refers to the polarisation; further: potency means the concentration at half of the fitted maximal effect; % of control where 0% means no effect
# Target sequence (O00255 whole entry, looked up): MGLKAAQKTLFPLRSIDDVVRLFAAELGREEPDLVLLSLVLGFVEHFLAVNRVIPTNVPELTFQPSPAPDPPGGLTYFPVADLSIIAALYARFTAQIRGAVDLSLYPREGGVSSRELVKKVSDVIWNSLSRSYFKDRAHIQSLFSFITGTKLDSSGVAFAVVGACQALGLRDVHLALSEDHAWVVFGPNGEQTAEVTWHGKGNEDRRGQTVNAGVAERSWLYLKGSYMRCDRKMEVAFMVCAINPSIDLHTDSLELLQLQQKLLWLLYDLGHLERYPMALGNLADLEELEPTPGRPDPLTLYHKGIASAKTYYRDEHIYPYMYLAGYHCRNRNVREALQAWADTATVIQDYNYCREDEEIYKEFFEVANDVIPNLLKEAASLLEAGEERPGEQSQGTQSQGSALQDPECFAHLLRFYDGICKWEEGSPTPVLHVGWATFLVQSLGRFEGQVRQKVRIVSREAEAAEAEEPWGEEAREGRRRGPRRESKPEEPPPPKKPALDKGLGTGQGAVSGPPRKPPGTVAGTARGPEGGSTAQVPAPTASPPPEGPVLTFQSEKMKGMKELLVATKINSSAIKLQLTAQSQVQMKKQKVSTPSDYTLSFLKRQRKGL
# Menin MLL FP FL: inhibitors of human menin-MLL interaction, wild-type MLL peptide. Fluorescence polarization, fluorescein-MLL peptide displacement from menin. FP activity change, % at 61.4 µM. 290,000 tested, under 10 active; active means well fitted curve in the direction sought with a large enough effect in the polarisation, not every such curve was filed as active; inconclusive means small, poorly fitted or top-dose-only effect, or effect the other way, or a change in a side signal; inactive means no such curve, though single readings can be large or run the other way; the % refers to the polarisation; further: % of control where 0% means no effect
# MBNL1-CUG inh: MBNL1-poly(CUG) RNA binding inhibition; TR-FRET MBNL1-His/biotin-(CUG)12 binding, 665/545 ratio; Potency, µM (top dose mostly 57.5 µM), for inactives: top-dose activity change, negative = inhibition, usual class: inhibitors; 280,000 compounds, 0.036% hits; AID 2675; active means well fitted inhibition curve with a large enough effect in the signal ratio, with a control signal flat, not every such curve was filed as active; inconclusive means small, poorly fitted or top-dose-only effect, or effect the other way, or a change in a side signal; inactive means no such curve, though single readings can be large or run the other way; the % refers to the signal ratio; further: potency means the concentration at half of the fitted maximal effect; on the % scale 0 is the no-effect control and ±100 the full control effect
#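 His-tagged MBNL1 binding to biotinylated (CUG)12 RNA was measured by TR-FRET using terbium anti-His antibody (0.055 ng/ul final) and streptavidin-XL665 (5 nM final). Compounds were titrated 92 nM to 58 uM; 60 min at room temperature.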
# MLL CXXC-DNA inh: MLL CXXC-DNA interaction inhibition; AID 2662; Q03164; MLL-CXXC / FITC-HOXA9 DNA fluorescence polarization; Potency, µM (series often up to 115 µM), without a hit: at the highest dose activity change, negative = inhibition, usual class: inhibitors; 290,000 compounds, 0.037% hits; active means well fitted inhibition curve with a large enough effect in the polarisation, with a control signal flat, not every such curve was filed as active; inconclusive means small, poorly fitted or top-dose-only effect, or effect the other way, or a change in a side signal; inactive means no such curve, though single readings can be large or run the other way; the % refers to the polarisation; further: potency means the concentration at half of the fitted maximal effect
#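 Fluorescence polarization: 7 uM MLL-CXXC (stock) preincubated 5 min with compounds, then 50 nM fluorescein-HOX-A9 DNA (stock) added; 30 min ambient. Buffer 50 mM Tris-HCl pH 7.5, 50 mM NaCl, 1 mM DTT, 0.05% BSA.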
# Numbers without * were called inactive; u = inconclusive; x = not tested or not shown; [ ] = remark or other dose.
SMILES,Menin-MLL TR inh,Menin MLL FP FL,MBNL1-CUG inh,MLL CXXC-DNA inh
COc1ccc(C(=O)/C(Br)=C/C(=O)O)cc1,-6.3%,0.4,x,-1.7%
CC1=CC(=O)C2=C(C)CC[C@H]3[C@H](C)C(=O)O[C@@H]3C12 (stereo not given in full),7.7%,-3.3,x,x
Cc1ccc(F)cc1-c1ccc(C(=O)N=C(N)N)o1,5.0%,-0.8,x,x
CCC(C=C[C@@H]1OC(=O)C=C[C@H]1C)=C[C@H](C)CC=CC(C)=C[C@@H](C)C(=O)[C@@H](C)[C@H](O)[C@@H](C)CC(C)=CC(=O)O,-21.9%[2.28 µM],-6.5[2.29 µM],x,x
COc1ccc(N(CC(O)Cn2c3ccccc3c3ccccc32)S(=O)(=O)c2ccccc2)cc1 (stereo not given),25.1µM*,-1.9,0.6%,27.7%
CCOC(=O)CCCCC(=O)c1[nH]c(=O)[nH]c1CSc1nc(-c2ccccc2)c(C#N)c(=O)[nH]1,25.6%,0.2,7.08µM*,4.8%
Cc1ccccc1Nc1nc(Nc2ccccc2C)nc(SC2=NCCS2)n1,-25.1%,1.7,2.7%,22.8%
CN1C/C(=C/c2ccc(B(O)O)cc2)C(=O)/C(=C/c2ccc(B(O)O)cc2)C1,26.0%,4.9,x,x
COc1cccc(/C=N/NC(=O)c2cc(-c3cccn3C)n[nH]2)c1,35.5µM*,1.8,-4.2%,13.2%
COc1cccc(C2=Nn3c(nnc3-c3ccccc3C)SC2)c1,-20.4%,-3.9,x,x
CCc1cccc(NC(=O)CCCCCC2NC(=O)NC2C)c1 (stereo not given),-8.9%,3.2,0.1µM*,11.1%
COC(=O)c1oc2ccc(Br)cc2c1NC(=O)c1ccccc1,28.2µM*,4.4,14.8%,0.7%
N#Cc1ccc(-c2csc(NC(=O)c3ccc(S(=O)(=O)N4CCc5ccccc5C4)cc3)n2)cc1,11.2µM*,10.4,-5.4%,-2.6%
CCCCC(=O)OCC(=O)[C@]1(O)Cc2c(O)c3c(c(O)c2[C@H](OC2CC(NC(=O)C(F)(F)F)C(O)C(C)O2)C1)C(=O)c1c(OC)cccc1C3=O (stereo not given in full),28.2µM*,-19.3,x,-3.0%
CC(=O)N[C@@H]1C(O[C@H]2O[C@H](C(=O)O)C(O)[C@H](O)[C@H]2O)[C@H](O)[C@@H](CO)O[C@H]1O[C@@H]1C(C(=O)O)O[C@@H](O[C@H]2[C@H](O)[C@@H](CO)OC(O)[C@@H]2NC(C)=O)[C@H](O)[C@H]1O (stereo not given in full),-5.4%,-5.4,x,1.2%
CC(=O)Nc1ccc(O)c(-c2nc3ccccc3s2)c1,u,-2.6,u,2.7%
O=C1c2cccc3cc([N+](=O)[O-])cc(c23)C(=O)N1CCN1CCCC1,-12.2%,u,u,u
COc1ccc(-n2nc3cc(C)c(NC(=S)NC(=O)c4ccccc4C)cc3n2)cc1,22.4µM*,2.4,78.7%,2.7%
O=C(Nc1ccc(OC(=O)c2ccccc2)c(-c2nc3ccccc3s2)c1)c1ccccc1,17.8µM*,1.6,0.8%,51.3%
CCOC(=O)CCCCC(=O)c1[nH]c(=O)[nH]c1CSCCO,4.8%,-0.9,3.55µM*,3.7%
Cc1ccc(Nc2nc(Nc3ccc(C)cc3)nc(SC3=NCCS3)n2)cc1,39.8µM*,1.2,-9.7%,19.7%
CCCCCCCCOc1c(OC)cc(/C=C/C(=O)N2CCN(c3ccc(C)c(C)c3)CC2)cc1OC,u,-0.5,x,x
N=C1SC(c2ccccc2)C(=O)N1c1ncc(Cc2ccccc2Cl)s1 (stereo not given),14.1µM*,5.6,34.9%,13.5%
COc1cc(C/C=C\c2ccccc2)c(OC)cc1O,u,-1.5,x,x
CC1=C(C(=O)O)N2C(=O)[C@@H](NC(=O)[C@@H](N)c3ccccc3)[C@@H]2SC1,6.5%[24.8 µM],-3.0[24.8 µM],x,x
SMILES,Menin-MLL TR inh,Menin MLL FP FL,MBNL1-CUG inh,MLL CXXC-DNA inh
COc1ccc(C(=O)Nc2ccc(NC(=O)c3cccs3)cc2)cc1Cl,7.08µM*,3.7,-13.3%,3.3%
Nc1cccc2c(=O)[nH]ccc12,16.7%,9.8,x,x
CC1=NN(c2cccc(F)c2)C(=O)/C1=C/c1ccc(N(C)C)cc1,22.4µM*,-14.1,3.1%,u
O=C(CNCC1CCCO1)Nc1ccc(N2CCCCCC2)cc1 (stereo not given),14.1µM*,1.8,7.9%,8.4%
CC1NC(=O)NC1CCCCC(=O)O (stereo not given),-3.5%,0.1,-13.5%,1.8%
COc1ccccc1NC(=O)Cn1nnc(-c2ccccc2NC(=O)c2cc3ccccc3oc2=O)n1,20µM*,-0.8,14.6%,-11.2%
COc1ccc(C(=O)Nc2ccc(NC(=O)c3cccs3)c(OC)c2)cc1Cl,u,0.4,-8.7%,1.1%
